CRFBP-R2 agonist: agonists of human CRF-binding protein/CRF-R2 receptor complex | HEK293 CRF-R2/CRF-BP, calcium dye fluorescence (FLIPR); percent of saturating CRF peptide response | 0.46% of 350,000 active | activation, % at 13.2 µM;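 active = activation of at least 50%, plus an integration ratio under a set limit after plate pattern correction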;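 note: plate controls were neutral control wells without compound for no effect and CRF at EC100 for full effect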
SKN-1 inh: C. elegans SKN-1 inhibition; C. elegans VP596 Pgst-4::GFP/RFP ratio, acrylamide-induced, 24 h; inhibition, % at 21.8 µM; 0.49% of 360,000 active;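 active = interference check ratio from 0.5 to 1.5 plus GFP to RFP signal ratio inhibition reaching or exceeding a fixed threshold, cut at about 30% in these data, passing the limit was not always enough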
H9c2 protect: protects H9c2 cardiomyocytes from peroxide injury; AID 588492; H2O2 injury protection, ATPLite, 2 h; protection from H2O2 cell death, % at 20 µM; 0.63% of 360,000 active;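 active = compounds giving at least 50% protection of heart cells from peroxide-induced death in the single-dose screen, raw or plate-pattern-corrected value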;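 note: 0% = DMSO wells with peroxide and 100% = DMSO wells without peroxide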
CRFR2-BP antag: CRF-BP/CRF-R2 complex antagonism. 0.59% of 350,000 active. HEK293 CRF-R2/CRF-BP, CRF-induced calcium fluorescence. inhibition, % at 11.8 µM;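 active = inhibition of the ligand-induced calcium signal above about 50% at the single tested concentration, limit read from the data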
hiPSC survival: increases survival of single human iPS cells | hiPSC single-cell survival, ATPlite luminescence; 100% = ROCK inhibitor wells, 0% = DMSO | survival enhancement, % at 20 µM | AID 602274 | 0.044% of 360,000 active; in the data active = survival enhancement above about 18%;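 note: cells exposed to compounds for 16 hours before the ATP read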
TAG inh: triacylglycerol accumulation inhibition; H9c2 cells, Nile Red lipid (TAG) fluorescence; cells loaded with 200 µM oleic acid; inhibition, % at 12.5 µM; 0.66% of 230,000 active;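 active = pattern-corrected inhibition of lipid staining of at least 50% with the nuclear-stain viability signal not falling by more than 50%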;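 note: 0% = DMSO wells and 100% = triacsin C control wells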
Numbers without * were called inactive. Compounds with a hit are over-represented: about 2.5% of the library has one in this group of screens.

CS(=O)(=O)c1ccc(C(=O)OCC(=O)NC23CC4CC(CC(C4)C2)C3)cc1[N+](=O)[O-] was read as CRFBP-R2 agonist 0, SKN-1 inh -7, H9c2 protect -20, CRFR2-BP antag -2 and hiPSC survival -1.
Cc1c(N=C/C=C2\N(C)c3ccccc3C2(C)C)c(=O)n(-c2ccccc2)n1C was read as CRFBP-R2 agonist -1, SKN-1 inh 13, H9c2 protect 2, CRFR2-BP antag -6 and hiPSC survival -2.
`N/C(=N\OC(=O)c1ccccc1Cl)c1ccccc1` gave CRFBP-R2 agonist -2, SKN-1 inh 61*, H9c2 protect -22, CRFR2-BP antag -14 and hiPSC survival -4.
Screening COc1ccc(F)cc1C(=O)C1CCCN(C(=O)c2ccccc2N(C)C)C1 (stereo not drawn) returned CRFBP-R2 agonist -1, SKN-1 inh -1, H9c2 protect -1, CRFR2-BP antag -16 and hiPSC survival 0.
Screening C(=C\c1nnc(-c2cccs2)o1)/c1ccccc1 returned CRFBP-R2 agonist -1, SKN-1 inh 77*, H9c2 protect -9, CRFR2-BP antag -19 and hiPSC survival 1.
CN(C(=O)CSCC(=O)Nc1ccc(Cl)cc1)C1CCCCC1 was read as CRFBP-R2 agonist -3, SKN-1 inh 37*, H9c2 protect -4, CRFR2-BP antag 20, hiPSC survival 2 and TAG inh -8.
`Cc1ccc(-c2cc(C(F)F)n3ncc(C(=O)N4CCN(c5cccc(C)c5C)CC4)c3n2)cc1` gave CRFBP-R2 agonist 9, SKN-1 inh 39*, H9c2 protect 8, CRFR2-BP antag -15, hiPSC survival -2 and TAG inh 22.
For CCN=C1S/C(=C\c2cn(CC)c3ccccc23)C(=O)N1CC the results were CRFBP-R2 agonist 0, SKN-1 inh 11, H9c2 protect 5, CRFR2-BP antag 0, hiPSC survival -2 and TAG inh 26.
`FC(F)(F)c1cnc2c(-c3ccc(Cl)cc3Cl)noc2c1` gave CRFBP-R2 agonist -1, SKN-1 inh 32*, H9c2 protect -16, CRFR2-BP antag 25, hiPSC survival 1 and TAG inh -18.
Screening CCCN1Cc2cc(OC)ccc2-c2ccccc2S1(=O)=O returned CRFBP-R2 agonist 0, SKN-1 inh -8, H9c2 protect -14, CRFR2-BP antag 13, hiPSC survival -1 and TAG inh -12.
`O=C(Nc1nnc(-c2ccco2)o1)c1ccc(Cl)cc1` gave CRFBP-R2 agonist -4, SKN-1 inh -3, H9c2 protect 12, CRFR2-BP antag -4, hiPSC survival 0 and TAG inh 21.
For c1cc(-c2cc3c(o2)CCCC3OCCN2CCOCC2)cs1 (stereo not drawn) the results were SKN-1 inh 5 and hiPSC survival 0.
Screening CCCCON1C(=O)c2cccc3cccc(c23)C1=O returned CRFBP-R2 agonist 0, SKN-1 inh 9, H9c2 protect 13, CRFR2-BP antag 99* and hiPSC survival 0.
For COc1ccccc1NC(=O)COc1ccc(/C=N/NC(=O)c2cccnc2)cc1 the results were CRFBP-R2 agonist 0, SKN-1 inh 0, H9c2 protect 51*, CRFR2-BP antag -2 and hiPSC survival 0.
`c1ccc2c(c1)OCCOCCOCCOCCOc1ccccc1OCCOCCOCCO2` gave CRFBP-R2 agonist 1, SKN-1 inh 9, H9c2 protect 0, CRFR2-BP antag 50* and hiPSC survival -3.
CSc1nc(Oc2ccc(F)cc2)c2ccccc2n1 was read as CRFBP-R2 agonist 4, SKN-1 inh 16, H9c2 protect -10, CRFR2-BP antag 7 and hiPSC survival 1.
Screening COc1cccc(C2C3CN(C)CC=C3C(C#N)=C(N)C2(C#N)C#N)c1OC (stereo not drawn) returned CRFBP-R2 agonist 72*, SKN-1 inh 10, H9c2 protect -3, CRFR2-BP antag -8, hiPSC survival 0 and TAG inh -31.
Screening CC1=Nc2ccccc2/C1=C/c1c(N)n2c(S(=O)(=O)CC(C)C)nsc2nc1=O returned CRFBP-R2 agonist -2, SKN-1 inh -4, H9c2 protect -1, CRFR2-BP antag 61*, hiPSC survival -1 and TAG inh -17.

Screening results (PubChem BioAssay)
